High-throughput results as filed in PubChem.
MCF10A rereplic: induces DNA re-replication in MCF 10a normal breast cells | MCF 10A DNA re-replication, Hoechst nuclear intensity, 48 h | Potency, µM (titrated, usually from 46.1 µM), inactives show at the highest dose activity, positive = re-replication, actives largely listed as activators | 350,000 compounds, 2.9% hits | AID 624296; also: % of control where 0% means no effect; nearly all actives have a fitted effect of over 50% in size
Gal4-VP16 FLuc: counter-screen for ROR gamma inhibitors: Gal4-VP16 reporter; Drosophila S2 Gal4-VP16 UAS-luciferase, luminescence, 20 h; Potency, µM (series often up to 53.6 µM), inactives show at the top dose activity, negative = inhibition, most hits filed as inhibitors; AID 2546; 310,000 compounds, 3.5% hits;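 also: Gal4-VP16 expression switched on by copper sulfate through the metallothionein promoter; % is scaled to controls: 0 for no effect and ±100 for the full control effect; nearly all actives have a fitted effect of over 50% in size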
SW480 rereplic: DNA re-replication induction in SW480 cells; SW480 DNA re-replication, Hoechst DNA content imaging, 48 h; Potency, µM (series often up to 46.1 µM), for inactives: at the highest dose re-replication activation, hits mostly activators; 340,000 compounds, 1.8% hits; also: % of control where 0% means no effect; nearly all actives have a fitted effect of over 55% in size
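Quantitative HTS format with DMSO vehicle controls; 48 hr drug incubation at 37 C, then 40 min Hoechst staining and scanning imager measurement at 405 nm excitation.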
KB-V1 MDR tox: KB-V1 MDR subline cytotoxicity; 400,000 compounds, 3.4% hits; Potency, µM (top dose mostly 46.1 µM), actives largely listed as cytotoxic; KB-V1 MDR cells viability, CellTiter-Glo, 72 h; also: % is scaled to controls: 0 for no effect and ±100 for the full control effect; nearly all actives have a fitted effect of over 60% in size
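KB-V1 MDR subline cells in DMEM (phenol-red free, 10% FBS) exposed to compounds in qHTS concentration series for 72 h at 37 degrees C. Viability read by CellTiter-Glo luminescence; concentration-effect curves fitted after normalization and correction.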
RORg inh: ROR gamma (mouse) transcription inhibition | Drosophila S2 Gal4-RORgamma UAS-luciferase reporter, 20 h | AID 2551 | Potency, µM (series often up to 53.6 µM), for inactives: top-dose activity change, negative = inhibition, hits mostly inhibitors | 310,000 compounds, 5.4% hits; also: % is scaled to controls: 0 for no effect and ±100 for the full control effect; nearly all actives have a fitted effect of over 60% in size
Target sequence (P51450 whole entry, looked up, the tested form may be a part): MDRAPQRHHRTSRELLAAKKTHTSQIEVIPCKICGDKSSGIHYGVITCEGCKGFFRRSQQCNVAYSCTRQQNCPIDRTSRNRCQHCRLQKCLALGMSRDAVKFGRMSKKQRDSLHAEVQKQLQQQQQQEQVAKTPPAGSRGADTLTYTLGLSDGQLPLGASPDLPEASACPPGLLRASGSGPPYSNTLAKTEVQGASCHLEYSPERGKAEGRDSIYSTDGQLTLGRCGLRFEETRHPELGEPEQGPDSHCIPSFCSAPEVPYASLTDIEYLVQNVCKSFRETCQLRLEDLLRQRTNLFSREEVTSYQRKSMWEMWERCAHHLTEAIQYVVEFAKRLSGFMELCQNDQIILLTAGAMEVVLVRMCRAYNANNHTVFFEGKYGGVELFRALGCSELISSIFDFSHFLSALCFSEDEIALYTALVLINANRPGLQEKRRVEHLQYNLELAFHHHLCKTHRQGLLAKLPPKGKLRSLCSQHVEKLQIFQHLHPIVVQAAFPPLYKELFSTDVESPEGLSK
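In this cell-based reporter format, copper sulfate (700 uM final) drives Gal4–ROR gamma fusion expression from a metallothionein promoter in Drosophila Schneider cells; compounds preincubated 1 hr, reporter read after 20 hr at ambient temperature.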
KB-3-1 tox: KB-3-1 parental cell cytotoxicity. KB-3-1 viability, CellTiter-Glo ATP luminescence, 72 h. Potency, µM (doses to about 46.1 µM), usual class: cytotoxic. 400,000 compounds, 1.4% hits; also: % is scaled to controls: 0 for no effect and ±100 for the full control effect; nearly all actives have a fitted effect of over 60% in size
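KB-3-1 parental drug-naive adenocarcinoma cells in DMEM/10% FBS, incubated 72 h at 37 C with pin-transferred compounds across a concentration series. Viability by CellTiter-Glo luminescence; concentration-response curves fitted after normalization.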
* hit, by the source's call; i = inactive; u = inconclusive; x = no result shown; [ ] = another dose, or the depositor's remark. Hits are enriched below; roughly 10% of the tested compounds scored in any of these assays. Calls follow the shape of the dose curve; as a rule, active = well fitted curve in the direction sought with a large enough effect; inconclusive = small, poorly fitted or top-dose-only effect, or another doubt; inactive = no such curve, though single readings can be large; an effect the other way counts as inactive or inconclusive. Potency is read from the fitted curve at half-maximal effect.

SMILES | MCF10A rereplic | Gal4-VP16 FLuc | SW480 rereplic | KB-V1 MDR tox | RORg inh | KB-3-1 tox
CCCCOCCCNC(=O)CN1C(=O)c2ccccc2C1=O | 3.7µM* | 5% | 28% | i | -11% | i
CC(NC(=S)NC(=O)c1ccccc1Br)c1ccccc1 (centres undefined) | 6% | 7.1µM* | -1% | i | 6.3µM* | i
OCCNc1nc(SCc2ccccc2)nc2sc3c(c12)CCC3 | u | 4% | -10% | 7.3µM* | 18% | i
COc1ccc(NC(=S)NCCc2ccccc2OC)c(OC)c1 | 1% | u | 5% | 21µM* | -136% | u
Cn1ncc2c(NNC(=O)Cc3ccccc3)ncnc21 | 16% | -7% | -2% | i | 16% | i
c1csc(-c2nn3c(Cn4nnc5ccccc54)nnc3s2)c1 | -2% | 1% | -6% | 15µM* | u | u
CN(C)c1ccc(C(=O)OCC(=O)NC2CCCCCC2)cc1 | 1% | 3% | -12% | i | 40% | i
Cn1nnnc1Sc1ncnc2scc(-c3ccc4c(c3)OCO4)c12 | 23µM* | x | 12% | i | x | i
CCOC(=O)Cc1csc(NC(=O)CSc2nc(N)c3c(C)c(C)sc3n2)n1 | 8% | -14% | 0% | 8.2µM* | 1% | i
CCN(Cc1ccccc1)S(=O)(=O)c1ccc(C(=O)N(CCCN(C)C)c2nc3c(C)c(C)ccc3s2)cc1 | 16µM* | x | 6.5µM* | u | x | u
COCCCNC(=O)CNC(=S)N(Cc1ccccc1)Cc1cccnc1 | 0% | 10% | -1% | i | 8% | i
COc1ccc(/C=N/NC(=O)c2c(Br)cnn2C)c2ccccc12 | u | 2.8µM* | 0% | i | 20µM* | i
Cc1oc(-c2ccc(C(=O)N(C)Cc3ccccc3)cc2)nc1CN1CCc2ccccc21 | x | x | x | 13µM* | x | 15µM*
O=C(NCc1cccs1)c1ccc(-c2ccc(F)c(F)c2)c2ccoc12 | x | x | x | i | x | i
O=S(=O)(c1ccc(Br)cc1Cl)N1CCN(CCO)CC1 | 6% | -6% | -7% | i | 0% | i
CCCS(=O)(=O)NC(=O)C1(C)CCN(C(=O)c2ccccc2OC(C)=O)C1 (centres undefined) | x | x | x | i | x | i
CCn1c(CSc2nc(C)cc(C)n2)nnc1SCC(=O)Nc1ccccc1 | 7% | x | -7% | 21µM* | 3%[0.365 µM] | i
c1ccc2c(c1)nnn2Cc1nnc2sc(-c3ccncc3)nn12 | -23% | -2% | -3% | i | -17% | i
CC1(C(=O)Nc2ccc3ccccc3c2)CCC(=O)N1CCc1c[nH]c2ccccc12 (centres undefined) | x | x | x | i | x | i
Cc1cc(C)cc(-n2cc[nH]c2=S)c1 | 17% | 10µM* | 6% | i | 7.1µM* | i
Cn1c(=O)c(-c2cccs2)nc2cnc(N3CCNCC3)nc21 | x | 0% | x | x | -27% | x
COc1ccc(CC(=O)Nc2cccc(SC)c2)cc1OC | -1% | -9% | -3% | 15µM* | -20% | u
COc1cc2c(c(OC)c1OC)-c1ccc(OC)c(=O)cc1[C@@H](NC=O)CC2 | x | -3% | x | x | -31% | x
N#C/C(=N\Nc1ccc(F)cc1)C(=O)C1CC1 | u | -14% | 22% | i | 40% | i
COCCCNC(=O)c1c(N)n(-c2ccc(S(N)(=O)=O)cc2)c2nc3ccccc3nc12 | 7.3µM* | -22% | 9.2µM* | i | -42% | i
SMILES | MCF10A rereplic | Gal4-VP16 FLuc | SW480 rereplic | KB-V1 MDR tox | RORg inh | KB-3-1 tox
NC(=S)N/N=C/c1ccc(-c2cc(Cl)ccc2Cl)o1 | 0% | 2.8µM* | -3% | 7.3µM* | 1.3µM* | i
COc1cc(Cl)c(S(=O)(=O)N2CCCC2)cc1Cl | u | -4% | -14%[1.84 µM] | i | 18% | i
CN(C)C=Nc1ncc2c([nH]c3ccccc32)c1C#N | 29% | -13% | 15% | 7.3µM* | -22% | u
COCCNC(=O)C1(C)CCCN(Cc2csc(-c3ccc(Cl)cc3)n2)C1 (centres undefined) | x | x | x | i | x | i
CCOC(=O)CNC(=O)c1sc(NC(=O)c2ccccc2F)nc1C | -3% | 2.5µM* | -14% | u | u | i
Cc1ccc2onc(CC(=O)N3CCN(c4ccccc4)CC3)c2c1 | x | x | x | i | x | i
Nc1[nH]n2c(=O)cc(-c3ccccc3)nc2c1N=Nc1ccc(S(N)(=O)=O)cc1 | -7% | -11% | 1% | i | 11% | i
CCCc1nc2ccc(C(=O)OC)cn2c1Cc1ccc(C)cc1 | x | x | x | i | x | i
NC(c1csc(Nc2cc(NCCCO)ncn2)n1)c1ccccc1Cl (centres undefined) | x | x | x | i | x | i
CCCn1nc(NC(=O)c2cccs2)c2cc3cccc(C)c3nc21 | 21µM* | -1% | u | i | u | i
O=C(CSc1ncc(-c2ccccc2)[nH]1)Nc1cccc(Br)c1 | x | x | x | i | x | i
COC(=O)CCCn1c(-c2ccc(C)cc2)c(C)n2c3c(=O)n(C)c(=O)n(C)c3nc12 | x | x | x | u | x | i
Cc1cc(C(=O)COC(=O)c2ccc(CO)cc2)c(C)n1CC1COc2ccccc2O1 (centres undefined) | 1% | u | 0% | i | 31% | i
Cc1cc(C)n(Cc2ccc(NC(=O)c3nn(C)cc3[N+](=O)[O-])cc2)n1 | 2.3µM* | -7% | 2.9µM* | u | u | i
Cc1ccc(-n2c(=O)c3ccc(C(=O)NCc4ccccc4Cl)cc3n(Cc3cccc(F)c3)c2=O)cc1 | x | x | x | i | x | i
CSc1nc(-c2ccc(C)cc2)nc(C(Cl)Cl)n1 | u | 0% | 18% | 18µM* | u | 7.3µM*
CC(C)=CCC/C(C)=C/CO/N=C1/C[C@@H](O)[C@@H](O)[C@@H]2[C@@H]3C(=O)N(Cc4ccccc4)C(=O)[C@H]3CC[C@@H]12 | x | -2%[10 µM] | x | x | -6%[10 µM] | x
CC(=O)c1sc(NC(=O)c2c(F)cccc2F)nc1-c1ccccc1 | 0% | -14% | -11% | i | 17% | i
